PLC-beta3 inh: PLC-beta3 (human) inhibition, primary screen; inhibition, % at 12.2 µM; AID 720704; hit rate 0.18% among 370,000; Purified PLC-beta3, fluorogenic substrate, fluorescence; Q01970; in the data active = inhibition above about 11%;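 note: 0% = median of compound wells on plate and 100% = full blocker control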
PLC-gamma1 inh: inhibitors of human phospholipase C gamma1; P19174; purified PLC-gamma1, fluorogenic substrate, fluorescence; inhibition, % at 12.2 µM; hit rate 0.84% among 370,000; AID 720700; in the data active = inhibition above about 9.5%
FAS-TE inh: blocks the thioesterase domain of human fatty acid synthase; P49327; recombinant FAS-TE, OMFH fluorogenic substrate, fluorescence endpoint; inhibition, % at 15 µM; hit rate 0.67% among 360,000; AID 602261;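 active = compounds whose normalised, plate-corrected inhibition of enzyme fluorescence in the single-dose primary screen is 50% or more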;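 note: 0% = DMSO with enzyme and 100% = substrate without enzyme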
H9c2 protect: myocardial damage modulation in H9c2 cells; H9c2 cardiomyocytes, H2O2 injury protection, ATPLite, 2 h; protection from H2O2 cell death, % at 20 µM; hit rate 0.63% among 360,000; AID 588492;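 active = compounds giving at least 50% protection of heart cells from peroxide-induced death in the single-dose screen, raw or plate-pattern-corrected value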;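 note: 0% = DMSO wells with peroxide and 100% = DMSO wells without peroxide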
FAS-TE conf: FAS thioesterase (human) inhibition, confirmation; hit rate 45% among 2,300; recombinant FAS-TE, OMFH fluorogenic substrate, fluorescence; shares compounds with FAS-TE inh; inhibition, % at 15 µM;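 active = compounds inhibiting the enzyme by at least 50% at 15 µM in any one of the replicates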;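 note: 0% = enzyme with DMSO only and 100% = wells lacking enzyme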
The depositor's hits bear a star; i = inactive; . = no result given. Most compounds without a hit are left out; they make up all but 2.2% or so of the library.

SMILES	PLC-beta3 inh	PLC-gamma1 inh	FAS-TE inh	H9c2 protect	FAS-TE conf
COc1ccccc1Cc1c(-c2ccccc2)nc2ccc(C)cn12	-16.2	-11.9	.	.	.
O=C(COC(=O)/C=C/c1ccc(F)cc1)NC(=O)NCc1ccccc1	1.7	2.7	-3.1	7.6	.
COc1cc2c(cc1OC)C(=O)N1[C@H]3c4cc(C)ccc4OC[C@@H]3[C@H](c3ccccc3)[C@]1(C)C(=O)N2	-10.1	-7.8	64.5*	4.0	23.5
COC1OC(COCc2ccccc2)C2OC(C)(C)OC2C1O (stereo unspecified)	0.6	-2.0	.	.	.
O=C(CN1C(=O)c2ccccc2C1=O)Nc1cc(C(=O)O)cc(C(=O)O)c1	-4.8	-0.3	1.1	-0.3	.
O=C1C(=Cc2cn(-c3ccccc3)nc2-c2ccc(OCc3ccccc3)cc2)SC(=S)N1CCS(=O)(=O)O	-21.5	-7.7	71.2*	14.3	14.8
Cc1[nH][nH]c(=O)c1C(c1ccc(-c2cccc(Cl)c2)o1)c1c(C)[nH][nH]c1=O	.	.	54.2*	-8.3	37.5
CCCCn1c(=NC(=O)c2ccco2)c(C(=O)OCC)cc2c(=O)n3cccc(C)c3nc21	-227.2	-185.0	55.8*	-13.9	26.6
O=C(CSc1nc2ccccc2c(=O)n1-c1ccc(F)c(Cl)c1)Nc1ccc2c(c1)CCC2	2.7	-0.3	61.0*	-3.6	15.2
Cc1sc2nc(COC(=O)CNC(=O)c3ccccc3Cl)[nH]c(=O)c2c1C	3.2	2.6	.	.	.
O=C(O)CCN(CC(=O)c1ccc(Cl)cc1)S(=O)(=O)c1ccc([N+](=O)[O-])cc1	3.4	4.9	74.6*	-0.1	71.8*
CCC(=O)Nc1ccc2c(c1)C(=O)N(C)[C@@H]1CC[C@@H](CC(=O)NCCN3CCCCC3)O[C@H]1CO2	-2.6	7.8	.	.	.
O=C(c1cc(C2CC2)on1)N(C1CCCCC1)C1CCCCC1	4.6	8.4	.	.	.
Cc1ccc([N+](=O)[O-])cc1S(=O)(=O)N(C(=O)c1ccncc1)c1ccc2oc3c(c2c1)CCCC3	1.5	2.6	72.2*	-2.1	25.9
COCCn1nnnc1C(c1ccc(OC)cc1OC)N1CCN(c2ccccc2)CC1 (stereo unspecified)	2.5	5.9	5.3	3.4	.
Cc1cccc(NC(=O)c2nc[nH]c2C(=O)N[C@@H](CCCCNC(=O)OC(C)(C)C)C(=O)OC(C)(C)C)c1	3.3	2.2	89.8*	1.7	55.3*
COc1ccc2c(c1)c(CC(=O)Nc1nnc(C3CC3)s1)c(C)n2C(=O)c1ccc(Cl)cc1	-11.7	-5.3	-1.1	19.1	.
CC(C)(C)OC(=O)NCc1ccc(CNC(=O)c2[nH]cnc2C(=O)NC2CCN(C(=O)OC(C)(C)C)CC2)cc1	.	.	54.0*	44.6	40.0
Cc1nn(-c2ccc([N+](=O)[O-])cc2)c2c1C(c1cccc(Br)c1)N1C(=N2)C(=O)Nc2ccccc21 (stereo unspecified)	-6.5	-5.6	70.4*	55.7*	-37.4
Cc1ccc(Cn2cc(CN3[C@@H](CC(C)C)COc4cc(Br)ccc4S3(=O)=O)nn2)cc1	-1.1	0.5	.	.	.
CC(C)c1ccc(S(=O)(=O)N2CCN(C(=O)CCc3nc4ccccc4c(=O)[nH]3)CC2)cc1	-5.9	-4.0	11.6	43.5	.
CN1C(=O)/C(=C/c2cc(N=Nc3ccccc3)ccc2O)SC1=S	2.1	3.1	58.5*	-19.2	14.2
COc1ccccc1-c1cc(SC)c(C#N)c(=O)o1	-19.6	-16.6	54.9*	-24.5	47.2*
COc1ccc(-c2nn(-c3ccccc3)cc2C(=O)N2CCN(S(=O)(=O)c3ccccc3[N+](=O)[O-])CC2)cc1	-2.2	-0.1	78.5*	1.4	25.5
Cc1ccc(C)c(NC(=O)CN(C)C(=O)c2ccc(S(=O)(=O)N(C)c3ccccc3)cc2)c1	-0.4	1.0	5.8	3.8	.
SMILES	PLC-beta3 inh	PLC-gamma1 inh	FAS-TE inh	H9c2 protect	FAS-TE conf
NC1=[N+](Cc2ccccc2)C(Cc2ccccc2)C2C(=C3CCCCC3n3c(=O)n(-c4ccccc4)c(=O)n32)N1 (stereo unspecified)	4.4	3.7	.	.	.
CC(=C1SC(=S)NC1=O)c1ccccc1	-7.7	2.2	-1.9	-0.5	.
CN[C@H]1C[C@H]2c3[nH]c4c(-c5cccc(C)c5)cccc4c3CCN2C(=O)[C@H]1[C@H](C)O	-66.8	-48.0	.	.	.
Cc1cccn2c(=O)nc(SCC(=O)N3N=C(c4cccs4)CC3c3ccc(F)cc3)nc12 (stereo unspecified)	-6.5	-0.8	53.5*	10.2	41.5
O=C(OC(c1ccccc1)c1nccc2ccccc12)c1cc([N+](=O)[O-])cc([N+](=O)[O-])c1 (stereo unspecified)	-0.3	-1.1	50.1*	-4.9	43.0
CCOc1ccc(C(C(=O)NC2CCCC2)N(CCOC)C(=O)CNC(=O)c2ccco2)cc1 (stereo unspecified)	-8.8	-3.1	-5.1	0.1	.
O=C(OCC(=O)N1CCc2ccccc2C1)c1cccc([N+](=O)[O-])c1	1.9	1.2	55.5*	-3.3	67.5*
COc1ccc(-c2csc(N3C(=N)SCC3=O)n2)cc1	-0.7	0.4	-10.3	-3.3	.
Cc1cccc(NC(=O)CNC(=O)COC(=O)c2ccc(C(C)(C)C)cc2)c1C	-5.7	3.4	63.8*	-14.5	51.3*
O=C(Nc1ccccc1[N+](=O)[O-])OCC=Cc1ccccc1	-1.0	5.0	55.3*	-8.2	59.1*
O=C(NCc1ccc(C(F)(F)F)cc1)C1CC(c2ccc(C(F)(F)F)cc2)=NO1 (stereo unspecified)	-1.8	1.4	16.9	-30.8	.
O=C(CCc1nc2ccccc2c(=O)[nH]1)Nc1cccc(S(=O)(=O)N2CCCCC2)c1	-8.4	-1.1	-3.2	26.4	.
O=C(CSc1n[nH]c(=O)n1-c1cccnc1)Nc1ccccc1	-4.6	0.1	-6.4	5.1	.
COc1ccc([C@H]2/C=C\CN(S(=O)(=O)c3cccc4cccnc34)[C@@H](C)C(=O)N2Cc2ccc(F)cc2)cc1	0.9	-1.0	78.3*	-2.0	5.7
O=C(C[C@H]1C[C@H](C(=O)N2CCOCC2)[C@@]2(CCC3CCCC3)c3[nH]c4cc(-c5ccco5)ccc4c3CCN2C1=O)NCCN1CCOCC1	-318.1	-225.1	68.8*	4.8	79.6*
CN1c2ccccc2Oc2c(c(=O)n(C)c(=O)n2C)C1c1cccc([N+](=O)[O-])c1 (stereo unspecified)	4.1	7.2	0.7	26.1	.
C[C@]12C(=O)N(c3ccc(C(F)(F)F)cc3)C(=O)N1[C@H]1c3ccccc3OC[C@@H]1[C@H]2c1ccccc1	0.1	2.2	81.8*	-1.1	21.2
COC(=O)[C@]12C[C@H](CC(=O)NCCc3ccccc3OC)C(=O)N(Cc3ccc(Cl)cc3Cl)C1=C[C@H](C1CCCC1)O[C@@H]2C	4.4	1.3	.	.	.
CC1NC(=O)c2cc3ccccc3cc2-n2c1nc1cc(Cl)ccc1c2=O (stereo unspecified)	-17.1	-9.1	-6.9	11.9	.
CCOC(=O)[C@@]12CN(C(=O)OC(C)(C)C)CC=C1N(Cc1ccc(OC)cc1)C(=O)[C@H]2CC(=O)N1CCC(c2ccccc2)CC1	3.7	-1.0	.	.	.
Cc1ccccc1-n1c(SCC(=O)N/N=C/C=C/c2ccccc2[N+](=O)[O-])nc2ccccc2c1=O	5.5	5.1	79.4*	-3.9	27.1
Cn1c(SCc2c(Cl)cccc2Cl)nc(C(F)(F)F)cc1=O	2.2	1.9	52.0*	0.3	6.7
CCN(CC(=O)NCc1ccc(F)cc1)C(=O)/C=C/c1cc(OC)ccc1OC	i	i	-1.8	3.4	.

From PubChem
